# PubChem BioAssay
# Several values for one entry are separate records, joined by “and”; a condition that tells them apart may be missing. Equal entries are not always repeated. Activity calls are given as the source filed them. Unless noted, no stated cut-off is given here; in the data, active means inhibition above about 80%; inactive means the rest.
# Key:
# [1] = growth inhibition, single agent or in combination, cell-based, chromothripsis tumors, cisplatin or BGB combos (AID 1671449); conditions: LFS_MB_P medulloblastoma cells;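 further: cells exposed for 96 hours; 0% = vehicle DMSO and 100% = killing by high DMSO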
# [2] = growth inhibition, single agent and combos, cell-based, chromothripsis tumors, cisplatin or BGB combos (AID 1671450); conditions: HDN33 neuroblastoma cells, stronger effect = higher value;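 further: cells exposed to compound for four days; 0% = vehicle DMSO and 100% = cell killing by high DMSO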
# [3] = growth inhibition, single agents and combos, ICB984, cell-based, cisplatin or BGB combos, synergistic combos for chromothripsis tumors (AID 1671451; call rule not given here;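 further: cells exposed for 96 hours before readout; 0% = vehicle DMSO and 100% = killing by high DMSO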); conditions: ICB984 medulloblastoma cells, drug combinations, stronger effect = higher value
# [4] = growth inhibition, single agents and combos, LFS_MB_1R, cell-based, cisplatin or BGB combos, synergistic combos for chromothripsis tumors (AID 1671452); conditions: LFS_MB_1R medulloblastoma cells, stronger effect = higher value;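 further: cells exposed for 96 hours before readout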
# [5] = growth inhibition, single agents and combos, HTB85, cell-based, BGB or cisplatin IC20 combos, synergistic combos for chromothripsis tumors (AID 1671453); conditions: HTB85 osteosarcoma cells, drug combinations, stronger effect = higher value;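 further: cells exposed for 96 hours before readout; 0% = vehicle DMSO and 100% = high DMSO killing control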
# [6] = growth inhibition, single agents and combos, CRL2098, cell-based, BGB or cisplatin IC20 combos, synergistic combos for chromothripsis tumors (AID 1671454); conditions: CRL2098 osteosarcoma cells, drug combinations, stronger effect = higher value;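 further: cells exposed for 96 h before readout; 0% = vehicle DMSO and 100% = killing by high DMSO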
# [7] = growth inhibition, single agents and combos, HD-MB03, cell-based, BGB or cisplatin IC20 combos, synergistic combos for chromothripsis tumors (AID 1671455; in the data active means inhibition above about 83%;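 further: 0% = vehicle DMSO and 100% = high DMSO as cytotoxic control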); conditions: HD-MB03 medulloblastoma cells, stronger effect = higher value
# [8] = growth inhibition, single agents and combos, UWB1.289, cell-based, BGB or cisplatin combos, synergistic combos for chromothripsis tumors (AID 1671456); conditions: UWB1.289 ovarian carcinoma cells, stronger effect = higher value;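 further: cells exposed to compound for four days; 0% = vehicle DMSO and 100% = killing by high DMSO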
# [9] = growth inhibition, single agents and combos, LFS_MB_2R, cell-based, cisplatin combos, synergistic combos for chromothripsis tumors (AID 1671457); conditions: LFS_MB_2R medulloblastoma cells, stronger effect = higher value;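 further: cells exposed to compound for four days before readout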
# [10] = growth inhibition, MDA-MB-436, cell-based, BGB or cisplatin combos, synergistic combos for chromothripsis tumors (AID 1671458; call rule not given here;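 further: cells exposed for 96 hours; 0% = vehicle DMSO and 100% = killing by high DMSO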); conditions: MDA-MB-436 breast carcinoma growth inhibition, drug combinations, stronger effect = higher value
# [11] = UWB1.289_BRCA1 ovarian cancer growth, cell-based, BGB or cisplatin combinations (AID 1671459); conditions: UWB1.289 BRCA1 ovarian carcinoma, drug combinations, stronger effect = higher value
# [12] = drug combination toxicity in non-malignant astrocytes – cell-based, BGB or cisplatin IC20 combos, cytotoxicity control for chromothriptic childhood tumor combination screen (AID 1671460); conditions: Human astrocytes, viability inhibition, drug combinations, at 0.5 µM, stronger effect = higher value;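 further: cells exposed to compounds for 96 hours before viability readout; 0% = vehicle and 100% = killing control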
# [13] = BT084 cell growth, single and combined drugs, ICGC_MB145, cisplatin and BGB IC40 combos (AID 1671461); conditions: BT084 medulloblastoma cells, drug combinations, stronger effect = higher value;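 further: cells exposed to drugs for 96 hours; 0% = vehicle DMSO and 100% = high DMSO full killing control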
# [14] = RCMB18 cell growth, single agent and combined, cisplatin and BGB IC40 combos (AID 1671462); conditions: RCMB18 medulloblastoma cells, stronger effect = higher value;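 further: cells exposed to compound for four days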
# [15] = CRL1545 cell growth, single agent and combined, cisplatin and BGB IC20 combos (AID 1671464); conditions: CRL1545 osteosarcoma cells, stronger effect = higher value;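 further: cells exposed to compound for 96 hours before readout; 0% = vehicle DMSO and 100% = high DMSO killing control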
# [16] = measured here: combination with BGB IC40, at 0.05 µM
# [17] = measured here: with BGB IC20 combination, at 0.5 µM
# [18] = measured here: with cisplatin IC20 combination, at 0.5 µM
# [19] = measured here: combination with cisplatin, at 0.5 µM
# [20] = measured here: combination with cisplatin, at 5 µM
structure (smiles),measurement,setting,value
Nc1nc(NC2CC2)c2ncn(C3C=CC(CO)C3)c2n1 (stereo not drawn),inhibition,"[1]; at 0.5 µM, stronger effect = higher value",18.6% (inactive) and 9.78% (inactive)
same,inhibition,"[1]; measured here: combination with BGB IC20, at 0.005 µM",-10.2% and -25.3%
same,inhibition,"[1]; measured here: combination with BGB IC40, at 0.005 µM",-2.6% and -37.7%
same,inhibition,[1]; [16],-13.2% and -43.3%
same,inhibition,"[1]; measured here: combination with cisplatin, at 0.5 µM, stronger effect = higher value",0.791% and -12%
same,inhibition,"[1]; measured here: combination with cisplatin, at 5 µM, stronger effect = higher value",42.6% and 20.9%
same,inhibition,"[2]; BGB combo, at 5 µM",7.05% and 3.14%
same,inhibition,[2]; at 0.5 µM,-27.8% (inactive) and -12.2% (inactive)
same,inhibition,"[2]; cisplatin combo, at 5 µM",15.9% and 16.9%
same,inhibition,[2]; [17],-24.7% and -14%
same,inhibition,[2]; [18],-37.5% and -12%
same,inhibition,"[2]; single agent, at 5 µM",15.7% and 29.8%
same,inhibition,"[3]; BGB IC20 combo, at 0.005 µM",-32.2% and 1.07%
same,inhibition,"[3]; BGB IC40 combo, at 0.005 µM",-10% and -27%
same,inhibition,"[3]; BGB IC40 combo, at 0.05 µM",11.7% and 20.9%
same,inhibition,[3]; at 0.5 µM,-15.2% (inactive) and -19.6% (inactive)
same,inhibition,"[3]; cisplatin combo, at 0.05 µM",9.21% and 18%
same,inhibition,"[3]; cisplatin combo, at 0.5 µM",-8.32% and -16.8%
same,inhibition,"[3]; cisplatin combo, at 5 µM",-66.5% and -40.2%
same,inhibition,"[3]; measured here: 5 uM single agent, at 5 µM",-33.4% and -23.1%
same,inhibition,[4]; at 0.5 µM,-29.4% (inactive) and -14.1% (inactive)
same,inhibition,[4]; [16],-41.9% and -20.2%
same,inhibition,[4]; [19],-65.7% and -24.2%
same,inhibition,[4]; [20],10.3% and 37.7%
same,inhibition,[5]; at 0.5 µM,-22.4% (inactive) and -2.82% (inactive)
same,inhibition,"[5]; measured here: with BGB IC20, at 0.5 µM",-29.8% and -5.83%
same,inhibition,"[5]; measured here: with BGB IC20, at 5 µM",-10.5% and 18.8%
same,inhibition,"[5]; measured here: with cisplatin IC20, at 0.5 µM",-25.7% and -8.4%
same,inhibition,"[5]; measured here: with cisplatin IC20, at 5 µM",3.54% and 48.9%
same,inhibition,"[5]; single agent, at 5 µM",15.5% and 29.1%
same,inhibition,[6]; at 0.5 µM,-73.4% (inactive) and -21.7% (inactive)
same,inhibition,"[6]; measured here: combination with BGB at IC20, at 0.5 µM",-122% and -23.9%
same,inhibition,"[6]; measured here: combination with cisplatin at IC20, at 0.5 µM",-57% and -77.8%
same,inhibition,[7]; at 0.5 µM,-12.2% (inactive) and -6.69% (inactive)
same,inhibition,"[7]; measured here: combo with BGB at IC20, at 0.5 µM",-5.41% and -19.4%
same,inhibition,"[7]; measured here: combo with cisplatin at IC20, at 0.5 µM",-23.6% and 5.04%
same,inhibition,[8]; at 0.5 µM,-7.07% (inactive) and -1.31% (inactive)
same,inhibition,"[8]; measured here: inhibition with BGB combination, at 0.05 µM",-16.1% and -7.54%
same,inhibition,"[8]; measured here: inhibition with cisplatin combination, at 0.05 µM",-20.7% and -16.3%
same,inhibition,[9]; at 0.5 µM,-0.03% (inactive) and -16.7% (inactive)
same,inhibition,[9]; [19],2.24% and -15.7%
same,inhibition,[9]; [20],-15.7% and 24.3%
same,inhibition,[10]; at 0.5 µM,0.7% (inactive) and -5.22% (inactive)
same,inhibition,"[10]; measured here: BGB combination, at 0.5 µM",5.51% and -4.19%
same,inhibition,"[10]; measured here: BGB combination, at 5 µM",23.6% and 15.9%
same,inhibition,"[10]; measured here: cisplatin combination, at 0.5 µM",-6.39% and -11.5%
same,inhibition,"[10]; measured here: cisplatin combination, at 5 µM",25.3% and 12.2%
same,inhibition,"[11]; BGB combination, concentration series, at 5 µM",21.9% and 44.1%
same,inhibition,[11]; at 0.5 µM,-6.63% (inactive) and -4.62% (inactive)
same,inhibition,"[11]; cisplatin combination, concentration series, at 5 µM",36% and 67.6%
same,inhibition,[12],-19.5% (inactive) and 11.5% (inactive)
same,inhibition,[12]; measured here: combo with BGB IC20,-10.8% and 10%
same,inhibition,[12]; measured here: combo with cisplatin IC20,-38.1% and 8.23%
same,inhibition,[13]; at 0.5 µM,-4.33% (inactive) and -11.9% (inactive)
same,inhibition,"[13]; cisplatin combination, at 0.5 µM",6.28% and -30.6%
same,inhibition,"[13]; cisplatin combination, at 5 µM",27.2% and 36.5%
same,inhibition,"[13]; measured here: BGB IC40 combination 0.05 uM, at 0.05 µM",4.8% and -24.4%
same,inhibition,"[13]; single agent, at 5 µM",29.7% and 30.5%
same,inhibition,[14]; at 0.5 µM,-22.8% (inactive) and -12.3% (inactive)
same,inhibition,"[14]; cisplatin combo, at 5 µM",15.1% and 15.7%
same,inhibition,"[14]; measured here: BGB IC40 combination, at 0.05 µM",-23.6%
same,inhibition,[14]; [19],-50.2% and -0.496%
same,inhibition,"[14]; single agent, at 5 µM",16.3% and 21.5%
same,inhibition,[15]; at 0.5 µM,-22.4% (inactive) and -10.8% (inactive)
same,inhibition,[15]; [17],-35.1% and -4.57%
same,inhibition,[15]; [18],-18.6% and -15.8%
same,inhibition,"[15]; single agent, at 0.05 µM",-49.6% and -25.5%
same,inhibition,"[15]; single agent, at 5 µM",-7.83% and 23.5%
